High-throughput results from PubChem BioAssay.
Most compounds without a hit are left out; they make up all but 4.2% or so of the library.
Pyk2 oligo antag: antagonists of Pyk2 self-association, primary screen, Q293 cells, FERM NanoBiT luminescence, HTS; Protein-tyrosine kinase 2-beta (Homo sapiens), Q14289; hits give low values; z-score (the deposit names both 25 µM and 10 µM); hit rate 0.83% among 99,000; AID 1347419, 2020;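 active = Z-score of -3 or lower, scaled per plate to the spread of control and sample wells; inactive = z-score above -3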;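 also: negative z-score means lost luminescence so less FERM oligomerization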
Cav32 inh: Cav3.2 calcium influx blockers – cell-based, Fluo-4 calcium fluorescence, FDSS, MLSMR library, primary screen. Voltage-dependent T-type calcium channel subunit alpha-1H (Homo sapiens), O95180. B-score at 10 µM. Cav3.2-expressing cells; hits give low values. hit rate 4% among 100,000;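 active = single-dose well whose peak fluorescence ratio is a statistical outlier from its plate by either plate-standardised score or position-corrected B-score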
Mac1 fbg inh: inhibitors of CD11b/CD18 adhesion to fibrinogen, primary screen, K562 cells, luminescence | Integrin beta-2 (Homo sapiens) + Integrin alpha-M (Homo sapiens), P05107+P11215 | ATPlite luminescence; Mn2+ added to activate the integrin | inhibition, % at 10 µM | hit rate 0.54% among 93,000;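 active = primary inhibition of 50% or more at 10 µM, then 40% or more on retest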
Mac1 fbg enh: enhancers of CD11b/CD18 adhesion to fibrinogen, primary screen, K562 cells, luminescence; ATPlite luminescence; hit rate 0.07% among 93,000; activation, % at 10 µM; Integrin beta-2 (Homo sapiens) + Integrin alpha-M (Homo sapiens), P05107+P11215;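 active = 10 µM primary screen giving 50% or more activity, confirmed by 40% or more on retest at that dose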
Ec RNAP inh: E. coli RNAP inhibitors, biochemical. AID 559, 2006. DNA-directed RNA polymerase subunit beta (Escherichia coli (strain K12)), P0A8V2. E. coli RNA polymerase, fluorescence transcription assay. inhibition, %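 (tested at 10 µM)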. hit rate 0.2% among 62,000; in the data active = inhibition above about 20%
Large screens that a line does not name were inactive.

O=C(Nc1ccc(-n2nncc2-c2ccco2)cc1)c1cccc(F)c1	none (no result: Cav32 inh)
CC1CCC(C(C)C)C(OC(=O)Cn2c(-c3ccccc3)[n+](C)c3ccccc32)C1 (configuration not stated)	Mac1 fbg inh 99 (no result: Cav32 inh, Ec RNAP inh)
Cc1ccc(-c2noc(CN(C(=O)C34CC5CC(CC(C5)C3)C4)C(C)C)n2)cc1	none (no result: Mac1 fbg inh, Mac1 fbg enh)
CC1CCC(C(C)C)C(OC(=O)CSc2nc(N)cc(=O)[nH]2)C1 (configuration not stated)	none (no result: Mac1 fbg inh, Mac1 fbg enh, Ec RNAP inh)
c1ccc2nc3c(nc2c1)c1ccccc1n3CCN1CCOCC1	none
COc1ccc(NC(=O)OCCn2c([N+](=O)[O-])cnc2C)cc1	none (no result: Pyk2 oligo antag, Cav32 inh, Ec RNAP inh)
O=C(Nc1nccs1)c1cc2c(s1)CCCCC2	Mac1 fbg inh 72 (no result: Ec RNAP inh)
CCCC1=Nc2cc(C(=O)NCCCOCC)ccc2Sc2ccccc21	Cav32 inh -6.01 (no result: Ec RNAP inh)
CC1CCc2sc(C(=O)NCc3ccc(F)cc3)cc2C1 (configuration not stated)	none (no result: Ec RNAP inh)
C=C(C)c1cccc(C(C)(C)NC(=O)N2CCCCC2CC)c1 (configuration not stated)	Cav32 inh -4.54 (no result: Ec RNAP inh)
COc1ccccc1/C=C/C(=O)c1cc(Br)ccc1OC(=O)c1ccco1	Cav32 inh -4.5 (no result: Mac1 fbg inh, Mac1 fbg enh, Ec RNAP inh)
Clc1cccc(/C(Cc2nc3ccccc3[nH]2)=N\Nc2ccccc2)c1	none (no result: Pyk2 oligo antag, Cav32 inh, Ec RNAP inh)
Cc1ccc(-c2ccc(/C=C(\C#N)C(=O)Nc3cc(C)nn3-c3ccccc3)o2)cc1	Cav32 inh -6.6 (no result: Pyk2 oligo antag, Ec RNAP inh)
CCOC(=O)c1c(CSC(=N)N)n(-c2ccc(C)cc2)c2cc(Br)c(OC(C)=O)cc12	Cav32 inh -5.62 (no result: Mac1 fbg inh, Mac1 fbg enh, Ec RNAP inh)
Cc1ccc(-c2nc(CS(=O)CC(=O)NCc3ccccc3)c(C)o2)cc1 (configuration not stated)	none (no result: Pyk2 oligo antag)
CCN(CC)S(=O)(=O)c1ccc(C)c(NC(=O)COC(=O)c2ccc(C)c(S(=O)(=O)N3CCOCC3)c2)c1	Cav32 inh -4.2 (no result: Ec RNAP inh)
COc1ccc(C(C(=O)NC2CCCCC2)N(C(=O)c2cccs2)c2ccc3c(c2)OCO3)cc1 (configuration not stated)	none (no result: Mac1 fbg inh, Mac1 fbg enh, Ec RNAP inh)
CC1(C)N=C(SCC(=O)Nc2ccccc2)C(c2ccc(Cl)cc2)=N1	Cav32 inh -6.7 (no result: Ec RNAP inh)
Cc1ccc(NC(=O)CS(=O)Cc2nc(-c3ccc(C)cc3)oc2C)cc1 (configuration not stated)	Cav32 inh -4.6 (no result: Pyk2 oligo antag, Ec RNAP inh)
OC(CN(c1ccccc1)c1ccccc1)Cn1cnc2ccccc21 (configuration not stated)	Cav32 inh -5
COc1ccc(C(=O)/C=C/Nc2ccc([N+](=O)[O-])cc2C)c(OC)c1	none (no result: Ec RNAP inh)
O=C1[C@@H]2[C@@H]3C[C@@H]([C@H]4ON=C(c5ccc(Cl)cc5)[C@@H]34)[C@@H]2C(=O)N1C1CCCCC1	none (no result: Pyk2 oligo antag, Cav32 inh, Ec RNAP inh)
CCCC(=O)C1=C(O)C(C(=O)OC)C(C)(C)CC1=Nc1ccccc1 (configuration not stated)	none (no result: Cav32 inh)
CC(C)(C)n1nnnc1C(c1cccs1)N1CCCc2ccccc21 (configuration not stated)	Cav32 inh -5.9
COCCNC(=O)NC(=O)COC(=O)c1cc([N+](=O)[O-])ccc1Sc1nc(C)cs1	none (no result: Ec RNAP inh)
CCOC(=O)/C(C#N)=C\C=C1C=CN(C)C=C1	Cav32 inh -4.8 (no result: Mac1 fbg inh, Mac1 fbg enh, Ec RNAP inh)
O=C(NCCN1C(=O)S/C(=C\c2ccccc2F)C1=O)C1CCCN1C(=O)c1cccs1 (configuration not stated)	none (no result: Pyk2 oligo antag, Cav32 inh, Ec RNAP inh)
O=C1c2ccsc2SCCN1Cc1ccc(Cl)cc1Cl	Cav32 inh -4.58 (no result: Ec RNAP inh)
Cc1ccc(C2=NC(C)(C)N=C2SCC(=O)Nc2ccc(Cl)cc2)cc1	Cav32 inh -4.7 (no result: Ec RNAP inh)
COc1ccc(Cl)cc1N1C(=O)/C(=C\c2sccc2C)N=C1SCC(=O)NC1CC1	Cav32 inh -6.2 (no result: Ec RNAP inh)
COC(=O)C(C)N1CCC(=O)c2ccccc2S1(=O)=O (configuration not stated)	none (no result: Pyk2 oligo antag, Mac1 fbg inh, Mac1 fbg enh, Ec RNAP inh)
Cc1ccc(S(=O)(=O)N2Cc3ccccc3CC2C(=O)Nc2ccc3c(c2)OCO3)cc1 (configuration not stated)	Cav32 inh -4.54 (no result: Ec RNAP inh)
CC1CCCC(NC(=O)COC(=O)c2sc3ccccc3c2Cl)C1C (configuration not stated)	none (no result: Pyk2 oligo antag, Cav32 inh, Ec RNAP inh)
CCc1nnc(NC(=O)CSc2nnc(CNc3ccc(Cl)cc3)o2)s1	Cav32 inh -4
Cc1nn(C)c(C)c1S(=O)(=O)N(CC(=O)N1CCc2ccccc21)c1ccc(C(C)C)cc1	none (no result: Pyk2 oligo antag, Ec RNAP inh)
CC(C)N1CC2(c3ccccc3)CN(C(C)C)CC(c3ccccc3)(C1)C2=O	Cav32 inh -3.4 (no result: Mac1 fbg inh, Mac1 fbg enh, Ec RNAP inh)
CC(C)(C)c1ccc(O)c(N)c1	Ec RNAP inh 24.3 (no result: Pyk2 oligo antag)
Cc1ccc(C)c(OC(=O)c2cncc(Br)c2)c1	none (no result: Cav32 inh, Mac1 fbg inh, Mac1 fbg enh, Ec RNAP inh)
CCC(=O)N1N=C(c2ccc(NS(C)(=O)=O)cc2)CC1c1ccc(C)cc1 (configuration not stated)	none (no result: Ec RNAP inh)
O=C(N/N=C/c1cc([N+](=O)[O-])ccc1N1CCNCC1)c1ccc([N+](=O)[O-])cc1	none (no result: Mac1 fbg inh, Mac1 fbg enh, Ec RNAP inh)
Fc1ccc2c(c1)C(c1ccncc1)=NNC(c1ccccc1)=N2	none (no result: Pyk2 oligo antag, Cav32 inh, Ec RNAP inh)
c1cnc2ccc(C(c3nnnn3C3CCCCC3)N3CCCCC3)cc2c1 (configuration not stated)	Cav32 inh -4.68 (no result: Mac1 fbg inh, Mac1 fbg enh, Ec RNAP inh)
O=c1[nH]c(=O)n(Cc2ccccc2)c2c1C(C(F)(F)F)(C(F)(F)F)N=C(c1ccco1)N2	Pyk2 oligo antag -3.5 (no result: Mac1 fbg inh, Mac1 fbg enh, Ec RNAP inh)
Cc1ncc([N+](=O)[O-])n1CCOC(=O)c1ccc(Cl)cc1Cl	none (no result: Ec RNAP inh)
CCCOC(=O)c1ccc(-c2c(C)noc2-c2ccc(OC)cc2O)o1	Cav32 inh -4.4
Cc1cc2nnc(SCC(=O)Nc3cccc(S(=O)(=O)N4CCOCC4)c3)n2c2ccccc12	none (no result: Pyk2 oligo antag, Cav32 inh, Ec RNAP inh)
CN(C)CCN(C(=O)c1ccccc1Cl)c1nc2c(Cl)cccc2s1	none (no result: Pyk2 oligo antag, Cav32 inh, Ec RNAP inh)
COc1ccc(CCNc2nc(-c3sc(C)nc3C)cs2)cc1OC	Mac1 fbg inh 60 (no result: Ec RNAP inh)
NC(=O)[C@@H]1CC2(CC(c3cccc(NC(=O)[C@H]4CCC(=O)N4)c3)=NO2)CN1C(=O)COc1ccc(Cl)cc1 (some centres not stated)	none (no result: Pyk2 oligo antag, Mac1 fbg inh, Mac1 fbg enh, Ec RNAP inh)
COc1ccccc1N(CC(=O)Nc1cc(C)on1)S(=O)(=O)c1ccc(Cl)cc1	Cav32 inh -2.39 (no result: Ec RNAP inh)
C=CCOC(=O)C1=C(C)NC(SC)=C(C#N)C1c1ccc(OCC)cc1 (configuration not stated)	Pyk2 oligo antag -3.1
Cc1ccc(N2CCN(C(=O)CCc3nc4ccccc4[nH]3)CC2)c(C)c1	Cav32 inh -4.8 (no result: Pyk2 oligo antag, Ec RNAP inh)
O=C(Nc1ccc(-n2nncc2-c2ccco2)cc1)c1cc2ccccc2oc1=O	Mac1 fbg enh 168.4
O=C(Nc1cccc(C(F)(F)F)c1)c1cccnc1N1CCN(c2ccccc2)CC1	none (no result: Ec RNAP inh)
COc1ccccc1C(CCN(Cc1cccs1)C(C)=O)c1ccco1 (configuration not stated)	Cav32 inh -4.96
CC(C)(C)[C@H]1C=C(C(=O)NCc2nc3ccccc3[nH]2)O[C@@H](OCc2ccc(CO)cc2)C1	none (no result: Pyk2 oligo antag, Mac1 fbg inh, Mac1 fbg enh, Ec RNAP inh)
CCCCN(C(=O)c1cc2ccccc2o1)c1c(N)n(CCC)c(=O)[nH]c1=O	none (no result: Pyk2 oligo antag, Cav32 inh, Ec RNAP inh)
Cc1nn(Cc2ccc(Cl)c(Cl)c2)c(C)c1NC(=O)c1cc(-c2ccco2)on1	Cav32 inh -5.7 (no result: Mac1 fbg inh, Mac1 fbg enh)
Cc1oc(-c2ccccc2F)nc1CS(=O)(=O)CC(=O)N1CCc2ccccc21	Cav32 inh -4.74 (no result: Pyk2 oligo antag)
CN1CCC2(CC1)N=C(c1ccc(F)cc1)C(=S)N2C(=O)c1ccc(C(C)(C)C)cc1	none (no result: Pyk2 oligo antag, Cav32 inh, Ec RNAP inh)
